Test results reported in PubChem BioAssay AID435000 (NMMLSC, 2010).
The list shows a part of the results.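 Rule for the calls: active = fluorescence response below 15%; inactive = the rest.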

Experiment: DHE quenching or ROS scavenging interference in aged yeast, artefact control for yeast caloric restriction mimetic project, S. cerevisiae BY4741, flow cytometry (AID 435000);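 note: percent of the mean fluorescence averaged over all compound wells on the plate; lower means stronger quenching of DHE signal or ROS scavenging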
Conditions: at 10 µM, active compounds read low

Fluorescence response, inactive:
CC(=O)c1ccc2c(c1)c1ccccc1n2CC(C)C 107%
O=C(CN1CCN(c2ccccn2)CC1)Nc1ccc(Br)cc1 97%
COC(=O)CNC(=O)c1ccc(OC2CCN(C(=O)C3CC3)CC2)cc1 113%
O=C(O)c1ccc(F)c(S(=O)(=O)Nc2ccccc2)c1 90.9%
COc1cc(NC(=O)CSc2ccc(-c3cccnc3)nn2)cc(OC)c1 123%
Cc1ccc(-c2nnc(Nc3ccc(C(=O)N(C)C)cc3)c3ccccc23)cc1S(N)(=O)=O 113%
Cc1ccc(-c2nc(CS(=O)CC(=O)N3CCN(c4ncccn4)CC3)c(C)o2)cc1 (configuration not stated) 95.7%
CCN(CC)c1ccc(NC(=O)CN2CCN(c3ccccn3)CC2)cc1 95.7%
Cc1ccc2cccc(S(=O)(=O)N3CCN(c4ccccc4F)CC3)c2n1 104%
CC(=O)C[C@@H](O)CC(=O)[C@H]1OC(=O)CCCCCCc2ccccc21 113%
CC(C)NC(=O)/C(C#N)=C\c1ccc(N(C)C)c(Br)c1 92.3%
CSc1sc(C(=O)NNC(=O)c2ccc(Cl)cc2)c2c1C=CCC2 92.4%
O=C(O)C1CCCN1S(=O)(=O)c1ccc(Br)cc1 (configuration not stated) 90.2%
COc1cc(-c2nnn(CC(=O)NCc3ccccc3)n2)cc(OC)c1OC 99.2%
COc1ccc(C)cc1S(=O)(=O)Nc1cccc(Cl)c1Cl 102%
O=C(Nc1cccc(Cl)c1Cl)c1ccccc1NC(=O)C1CC=CCC1C(=O)O (configuration not stated) 89.9%
CCCC(C)C(=O)OCC(=O)Nc1c(Br)cc(C)cc1Br (configuration not stated) 89.1%
Cc1cc(=O)n2[nH]c(-c3cccc(Cl)c3)cc2n1 92.6%
O=C(CSCc1ccccc1)Nc1ccccc1 111%
CSc1ncc(Cl)c(C(=O)Nc2cc(C)ccc2C)n1 95.1%
Cc1ccc(-c2nn(C(C)(C)C)c3ncnc(N)c23)cc1 99.5%
CCn1c2ccccc2c2cc(NC(=O)CNC)ccc21 112%
